Consider 40 molecules from PubChem BioAssay (NCI).

This is part of a sample that, as a whole, favours compounds with a hit. Of some 83,000 tested, about 20% had one in any assay.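 In brief: 96-well plates, 48 h treatment, single concentration, percent growth endpoint.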 Values without a mark were called inactive. Active and inactive are the calls of the source.

The subject of the test is M14 melanoma. Nature of the test: NCI-60 one-dose screen, 48 h (100 = growth as untreated, 0 = no growth, -100 = all killed). As to conditions: 10 µM unless noted. As for the experimental part:
Growth inhibition of the M14 human tumor cell line is measured as a screen for anti-cancer activity. Cells are grown in 96 well plates and exposed to the test compound for 48 hours. Compounds are tested at a single concentration, which is 10^-5 M for most compounds. The reported endpoint is percent growth (GI% or GIPRCNT), where numbers from 0 - 100% represent growth inhibition, and numbers from -100% - 0 represent cell death. For example, a value of 40 represents 60% growth inhibition. A value of 0 means no net growth occurred over the course of the experiment. A value of -40 indicates 40% of cells at the beginning of the experiment died by the end of the experiment. A value of -100 means all cells are dead at the end of the experiment.
NCI-60 Human Tumor Cell Lines Screen was performed using the standard one-dose NCI protocol, which is described in more detail at https://dtp.cancer.gov/discovery_development/nci-60/default.htm.
Compounds with GIPRCNT values below 10 were considered active. Activity score was based on GIPRCNT using the following formula: […]
Score is 0 for GIPRCNT values of 100 or above, 50 for GIPRCNT values of 0, and 100 for GIPRCNT values of -100.
As to `CC(=O)Oc1c(Cl)c(Cl)c(Cl)c(Cl)c1Cl`, the growth is 105%.
`CCN1CCN(Cc2ccc(NC(=O)Nc3ccc(-n4ccc5c(NC(=O)c6ccccc6)nccc54)cc3)cc2C(F)(F)F)CC1`: the growth was -65.1% (active).
Next, `COc1cc(OC)cc(-c2ccc(-c3ccc(C(=N)N)s3)s2)c1`: -88.2% (active).
On to `COc1ccc(CC2c3cc(OC)c(OC)cc3CC[N+]2(C)CCC(=O)OCCCCCOC(=O)CC[N+]2(C)CCc3cc(OC)c(OC)cc3C2Cc2ccc(OC)c(OC)c2)cc1OC` (stereo not given), for which the growth is 88.5%.
Regarding `O=[N+]([O-])c1ccc(Sc2nc(Cl)nc(NC3CCCC3)n2)cc1`, the growth was -94.6% [100 µM] (active).
In the case of `CCOC(=O)C(Cc1ccccc1)n1c(O)c(/C=N/c2ncc(Cc3ccc(Cl)cc3Cl)s2)sc1=S` (stereo not given), the growth is 10.8%.
As to `COc1ccc2nc(-c3ccc(-c4noc(-c5ccc(Cl)cc5)n4)cc3)[nH]c2c1`, the growth was 42.9%.
As for `CC1CCN(CCCCCOc2ccc3oc4ccc(Cl)cc4c(=O)c3c2)CC1`, the growth is -54% (active).
Consider `COc1cc(-c2nn(C(=O)NCCN3CCN(C)CC3)cc2-c2ccncc2)ccc1Cl`, for which the growth is 68.9%.
In the case of `COc1ccc(NC(=O)Cn2c(=O)sc3c(-c4ccc(Cl)cc4)cc(-c4ccc(Cl)cc4)nc32)cc1`, the growth was 94.1%.
Regarding `O=C(CSc1nc2c(n1Nc1ccccc1)-c1ccccc1SC2)Nc1nccs1`, the growth is 102%.
Turning to `CC(C)CCSc1nc(-c2ccc(F)cc2)c(C#N)c(N2CCN(C)CC2)n1`, the growth was 94.7%.
For the molecule `CCNCCCn1c2c(c3ccc(Cl)cc3c1=O)C(=O)c1cc(OC)cnc1-2`, the growth is 40%.
As for `CCN1C(=O)/C(=C/N2N=C(c3ccc(Cl)cc3)CC2c2ccc(OC)cc2)SC1=S` (stereo not given), the growth was 92.3%.
As for `Nc1ncnc2c1N=C(c1ccc3c(c1)OCO3)CC(c1ccc(Cl)cc1)N2` (stereo not given), the growth is 96%.
As for `CCOC(=O)c1ccc2c(c1)[n+](=O)c(C(=O)c1ccc3ccccc3c1)c(C(F)(F)F)n2[O-]`, the growth was -100% (active).
As to `Cn1cnc([N+](=O)[O-])c1S(=O)(=O)Oc1ccccc1`, the growth was 53.1%.
For the molecule `COc1ccc(N=C2CSc3nnc(-c4cc(F)c(Cl)cc4Cl)n3N2)cc1`, the growth is -44.7% (active).
With `C[C@H](NC(=O)c1snnc1C1CC1)c1c(F)cccc1Cl`, the growth is 116%.
`CCOC(=O)C1=C(C)NC(=S)NC1c1ccccc1` (stereo not given): the growth is 107%.
In the case of `CCCCCCCCCCCCC1CCC(=O)O1` (stereo not given), the growth was 91.6%.
As to `Cc1ccc(Nc2cccc3ccccc23)cc1`, the growth is 89.6%.
`O=C(Nc1ccc([N+](=O)[O-])cc1)c1cc2ccccc2cc1O`: the growth was -11.4% (active).
`CC(=O)c1ccc(N2C(=O)c3ccc(Oc4ccccc4)cc3C2=O)cc1`: the growth is 98.8%.
With `O=C1CCCN1C1CCN2CCCc3cccc1c32` (stereo not given), the growth was 100%.
As to `Clc1cccc(CNc2c3ccccc3nc3ccccc23)c1`, the growth is 35.5%.
Turning to `CCCCCCCCCCCC1=NC(C)(C)CN1C(C)C`, the growth is -26.6% (active).
For `Clc1ccc(Cl)c(N=Cc2ccc3c(c2)OCO3)c1`, the growth is 102%.
As to `COc1nccc2c(Sc3ccccc3)nc(N)nc12`, the growth was 118%.
For the molecule `CCN(CC)c1ccc(/C=N/NC(=O)c2ccc(S(C)(=O)=O)cc2)c(O)c1`, the growth was 3.37% (active).
For the molecule `Cc1cc(N)cc(C)c1-c1c(Br)cc(N)cc1Br`, the growth was 10.8%.
Next, `O=c1c2cc(Cl)ccc2oc2ccc(OCCCCCN3CCCCCC3)cc12`: 45.2%; `CCOC(=O)c1cc(N)nc2ccccc12`: 108%.
Regarding `COc1ccc(Oc2nc(Nc3ccc(N4CCOCC4)cc3)ncc2NC(=O)Nc2cccc(OC)c2)cc1`, the growth is 71.9%.
Take `CC(C)(c1ccccc1)c1cc(O)c(C(C)(C)c2ccccc2)cc1O`: the growth was 11.9%.
Turning to `O=C(Nc1ccccc1)c1cc2ccccc2s1`, the growth was 75.5%.
Take `C#C[C@]1(O)CC[C@H]2[C@@H]3CC=C4c5sc(-c6cccc(Br)c6)nc5CC[C@]4(C)[C@H]3CC[C@@]21C`: the growth is 69.3%.
In the case of `COc1ccc2nc3cc(Cl)ccc3c(NC(=O)CSc3ccc(Cl)cc3)c2c1`, the growth was -97.4% (active).
As for `CNC1=C([N+](=O)[O-])C(c2ccccc2O)C(C#N)=C(c2cccs2)O1` (stereo not given), the growth was 93.4%.
In the case of `COc1cnc2c(c1)C(=O)c1c-2n(CCCN2CCN(C)CC2)c(=O)c2cc(Cl)ccc12`, the growth was -54.4% (active).
